Experiment [1] can be described thus: A CellTox Green Cytotoxicity Assay to monitor cytotoxicity in HepG2 cells - 0 hour (AID 1224882). Also: nearly all actives have a fitted effect of over 35% in size. A digest of the protocol: (§1)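 Continuous culture of HepG2 cells with a membrane-impermeant DNA dye; rising fluorescence marks dead cells. Compound exposure lasted up to 40 h at 37 C, with reads every 8 h from 0 h.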
The nature of experiment [2]: A CellTox Green Cytotoxicity Assay to monitor cytotoxicity in HepG2 cells - 32 hour (AID 1224883). Also: nearly all actives have a fitted effect of over 50% in size. In short, it runs like this: as §1
A short description of experiment [3]: qHTS RealTime-Glo MT Cell Viability Assay in HepG2 cells - 16 hour (AID 1224885). Also: nearly all actives have a fitted effect of over 50% in size. A digest of the protocol: (§2)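 HepG2 suspension premixed with RealTime-Glo reagents is plated at 600 cells per well and left 5 h at 37 C/5% CO2. Compounds in DMSO then go in, and bioluminescence reflecting viable cell number is recorded over 40 h.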
In general terms: Quantitative high-throughput screening tests each substance at several concentrations.

Experiment [4] in a line: qHTS RealTime-Glo MT Cell Viability Assay in HEK293 cells - 24 hour (AID 1224886). Also: nearly all actives have a fitted effect of over 50% in size. Also: potency is read from the fitted curve at half-maximal effect. A digest of the protocol: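 Reads taken at 0, 8, 16, 24, 32 and 40 h from the same wells. HEK293 cells (600/well) carried RealTime-Glo reagents from seeding, with compound added after a 5 h settle at 37 C.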
A short description of experiment [5]: qHTS RealTime-Glo MT Cell Viability Assay in HEK293 cells - 8 hour (AID 1224887). Also: nearly all actives have a fitted effect of over 50% in size. Also: potency is read from the fitted curve at half-maximal effect. In short, it runs like this:
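qHTS format; HEK293 cells with NanoLuc/prosubstrate reagent, 37 C/5% CO2 for 5 h pre-dosing; compounds 23 nL in DMSO; luminescence at each time point reflects viable cells.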

Experiment [6] is described as follows: A CellTox Green Cytotoxicity Assay to monitor cytotoxicity in HEK293 cells - 16 hour (AID 1224888). Also: nearly all actives have a fitted effect of over 35% in size. A digest of the protocol: (§3)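 Each value comes from one timepoint of a single continuous run in which HEK293 cells with CellTox Green were exposed to compound for up to 40 h at 37 C, dye fluorescence rising with cell death.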
The nature of experiment [7]: qHTS RealTime-Glo MT Cell Viability Assay in HepG2 cells - 0 hour (AID 1224889). Also: nearly all actives have a fitted effect of over 50% in size. In short, it runs like this: as §2
The nature of experiment [8]: A CellTox Green Cytotoxicity Assay to monitor cytotoxicity in HepG2 cells - 8 hour (AID 1224890). Also: nearly all actives have a fitted effect of over 45% in size. In short, it runs like this: as §1
The nature of experiment [9]: qHTS assay to identify small molecule antagonists of the estrogen receptor alpha (ER-alpha) signaling pathway using the BG1 cell line in the presence of 0.1 nM 17-beta-estradiol - cell viability counter screen (AID 1259241). Also: nearly all actives have a fitted effect of over 40% in size. A digest of the protocol: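 Measures cytotoxicity alongside the ER-alpha antagonist readout: VM7Luc4E2 cells, charcoal-stripped serum, 0.1 nM 17beta-estradiol final, 22 hr compound incubation at 37C, CellTiter-Fluor fluorescence.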

Experiment [10] can be described thus: qHTS assay to identify small molecule antagonists of the androgen receptor (AR) signaling pathway using the MDA cell line in the presence of 0.5 nM R1881 - cell viability counter screen (AID 1259242). Also: nearly all actives have a fitted effect of over 45% in size. A digest of the protocol: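 Fluorescence from CellTiter-Fluor, which reports protease activity of live cells, was read 30 min after reagent addition to MDA-kb2 cells that had been incubated 16 hr with compound and 0.5 nM R1881.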

Experiment [11] can be described thus: qHTS assay to identify small molecule HDAC inhibitors (AID 1259364). Also: nearly all actives have a fitted effect of over 45% in size. Also: potency is read from the fitted curve at half-maximal effect. In short, it runs like this: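 Endogenous HDAC class I/II activity was measured in wild-type HCT-116 cells by HDAC-Glo luminescence after 2 h compound treatment.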
A short description of experiment [12]: qHTS assay to identify small molecule HDAC inhibitors - cell viability counter screen (AID 1259365). In short, it runs like this:
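Following a 2hr exposure of overnight-plated wild-type HCT-116 cells to DMSO-delivered compounds, CellTiter-Glo was added and luminescence recorded after 30min at room temperature.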

Experiment [13] in a line: qHTS assay to identify small molecule agonists of the sonic hedgehog signaling (Shh) pathway - cell viability counter screen (AID 1259366). Also: nearly all actives have a fitted effect of over 50% in size. Also: potency is read from the fitted curve at half-maximal effect. In short, it runs like this:
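After a 4hr attachment at 37C, NIH/3T3 cells bearing an integrated Gli1-driven luciferase reporter were dosed with compounds. Treatment lasted 24hr, with the final hour including CellTiter-Fluor for a fluorescence viability measurement.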

Experiment [14] is described as follows: qHTS assay to identify small molecule antagonists of the sonic hedgehog signaling (Shh) pathway - cell viability counter screen (AID 1259367). Also: nearly all actives have a fitted effect of over 55% in size. Also: potency is read from the fitted curve at half-maximal effect. A digest of the protocol:
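Seed 3T3 Gli1-Luc cells at 2,000 per well; incubate 4 hr; add compound in DMSO, then conditioned medium; incubate at 37C with 5% CO2; add CellTiter-Fluor after 23 hr; read fluorescence 1 hr later.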

The nature of experiment [15]: qHTS assay to identify small molecule agonists of the sonic hedgehog signaling (Shh) pathway (AID 1259368; calls by dose curve;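 also: NIH/3T3-derived 3T3Gli1-Luc cells carrying a stable Gli1-driven firefly luciferase reporter; series mostly up to about 92 µM; nearly all actives have a fitted effect of over 15% in size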). In short, it runs like this:
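Luminescent signal was taken as a measure of Gli1-controlled luciferase expression in stably transfected NIH/3T3-derived cells that had been treated for 24 hr with compounds delivered in DMSO.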

The nature of experiment [16]: qHTS assay to identify small molecule antagonists of the sonic hedgehog signaling (Shh) pathway (AID 1259369; calls by dose curve; also: nearly all actives have a fitted effect of over 45% in size; also: potency is read from the fitted curve at half-maximal effect). A digest of the protocol:
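Screening used 3T3Gli1-Luc cells at 2,000 per well, compounds delivered in DMSO, and conditioned medium as agonist stimulus; plates incubated 24hr at 37 C and 5% CO2 before a 30min luciferase step.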

Experiment [17] concerns the target Estrogen receptor (Homo sapiens) (UniProt P03372). Description: qHTS assay to identify small molecule antagonists of the estrogen receptor alpha (ER-alpha) signaling pathway using the BG1 cell line in the presence of 0.1 nM 17-beta-estradiol (AID 1259244). Also: nearly all actives have a fitted effect of over 50% in size. Also: potency is read from the fitted curve at half-maximal effect. A digest of the protocol:
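Quantitative high-throughput screen in VM7Luc4E2 cells: compound plus 0.1 nM E2 (final), 22 h, 37C, 5% CO2; ONE-Glo added, 30 min room temperature, luminescence measured.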

Experiment [18] is described as follows: A CellTox Green Cytotoxicity Assay to monitor cytotoxicity in HEK293 cells - 8 hour (AID 1224884). Also: nearly all actives have a fitted effect of over 35% in size. A digest of the protocol: as §3
Experiment [19] deals with Androgen receptor (Homo sapiens) (UniProt P10275). Description: qHTS assay to identify small molecule antagonists of the androgen receptor (AR) signaling pathway using the MDA cell line in the presence of 0.5 nM R1881 (AID 1259243). Also: nearly all actives have a fitted effect of over 50% in size. Also: potency is read from the fitted curve at half-maximal effect. In short, it runs like this:
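Inhibition of R1881 (0.5 nM final) induced reporter signal was measured in human MDA-kb2 cells; note the MMTV promoter also responds to GR. Exposure lasted 16 hr at 37C.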

The nature of experiment [20]: qHTS assay to identify small molecule phospholipidosis (PLD) inducers (AID 1259344; active = well fitted curve in the direction sought with a large enough effect; an effect the other way counts as inactive or inconclusive). A digest of the protocol:
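Quantitative HTS in HepG2: compound plus LipidTOX Red dye for 24 h, paraformaldehyde fixation with Hoechst 33342, widefield high-content imaging; amiodarone as positive and DMSO as negative control.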

Results filed as inconclusive are left out. Activity calls are given as the source filed them. Unless noted, calls follow the shape of the dose curve; as a rule, active = well fitted curve in the direction sought with a large enough effect in the repeat runs; inconclusive = weak or mixed curves; inactive = no such curve, though single readings can be large; an effect the other way counts as inactive or inconclusive.

Sequence of Estrogen receptor (Homo sapiens) (P03372 whole entry, looked up): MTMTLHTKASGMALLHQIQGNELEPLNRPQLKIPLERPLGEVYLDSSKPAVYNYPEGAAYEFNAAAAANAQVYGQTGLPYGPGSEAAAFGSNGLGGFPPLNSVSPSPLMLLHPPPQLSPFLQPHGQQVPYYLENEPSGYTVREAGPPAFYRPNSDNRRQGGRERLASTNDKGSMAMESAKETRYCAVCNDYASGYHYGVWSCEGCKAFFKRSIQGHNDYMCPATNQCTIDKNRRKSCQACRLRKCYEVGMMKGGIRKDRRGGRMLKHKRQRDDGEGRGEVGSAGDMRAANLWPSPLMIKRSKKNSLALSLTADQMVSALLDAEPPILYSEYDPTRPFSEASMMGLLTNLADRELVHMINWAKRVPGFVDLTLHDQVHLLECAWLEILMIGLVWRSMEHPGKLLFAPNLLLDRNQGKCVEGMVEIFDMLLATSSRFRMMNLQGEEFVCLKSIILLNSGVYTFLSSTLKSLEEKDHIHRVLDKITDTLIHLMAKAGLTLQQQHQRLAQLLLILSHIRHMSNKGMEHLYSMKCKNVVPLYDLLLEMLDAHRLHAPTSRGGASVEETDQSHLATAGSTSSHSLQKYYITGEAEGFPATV
Sequence of Androgen receptor (Homo sapiens) (P10275 whole entry, looked up): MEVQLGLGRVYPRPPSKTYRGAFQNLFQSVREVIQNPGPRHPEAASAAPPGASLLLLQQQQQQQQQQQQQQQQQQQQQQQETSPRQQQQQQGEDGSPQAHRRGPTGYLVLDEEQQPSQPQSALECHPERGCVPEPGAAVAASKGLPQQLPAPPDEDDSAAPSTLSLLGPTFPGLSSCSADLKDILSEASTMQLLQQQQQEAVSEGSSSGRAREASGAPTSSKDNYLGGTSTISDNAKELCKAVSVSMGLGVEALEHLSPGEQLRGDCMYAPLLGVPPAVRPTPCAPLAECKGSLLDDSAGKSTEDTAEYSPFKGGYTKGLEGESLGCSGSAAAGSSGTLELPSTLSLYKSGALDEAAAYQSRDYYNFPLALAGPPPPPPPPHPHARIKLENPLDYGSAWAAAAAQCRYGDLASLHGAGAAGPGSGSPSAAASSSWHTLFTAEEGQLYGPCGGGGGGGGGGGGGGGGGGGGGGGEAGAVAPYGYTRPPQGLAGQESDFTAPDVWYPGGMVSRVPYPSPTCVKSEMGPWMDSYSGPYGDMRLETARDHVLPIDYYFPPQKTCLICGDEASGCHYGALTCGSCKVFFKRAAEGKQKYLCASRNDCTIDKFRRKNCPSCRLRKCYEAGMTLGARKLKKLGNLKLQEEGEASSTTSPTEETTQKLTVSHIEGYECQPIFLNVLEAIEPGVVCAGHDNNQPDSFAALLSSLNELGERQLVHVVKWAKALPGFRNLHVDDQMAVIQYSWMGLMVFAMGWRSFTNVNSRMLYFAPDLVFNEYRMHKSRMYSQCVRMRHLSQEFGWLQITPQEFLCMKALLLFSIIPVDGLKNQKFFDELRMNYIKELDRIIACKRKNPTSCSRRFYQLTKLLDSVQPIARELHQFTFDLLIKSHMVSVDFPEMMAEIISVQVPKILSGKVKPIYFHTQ

In the case of `CC(O)C1CCCCC1` (stereo not drawn), the Potency entry in [1], in experiment [2], in experiment [3], in experiment [4], in [5] and in [6] was “inactive” in each case. In addition, the Potency result in experiment [7], in experiment [8], in experiment [9], in [10], in experiment [11] and in [13] was “inactive” in each case. The Potency result in experiment [14] and in experiment [16] was “inactive” throughout. In addition, the result in [12] and in experiment [15] was inactive.
For `COC(Cc1ccccc1)OC`, the Potency entry in [1], in experiment [2], in experiment [3], in experiment [4], in experiment [5] and in [6] was “inactive” throughout. Also, the Potency result in experiment [7], in [8], in [9], in [10], in [17] and in [11] was “inactive” in each case. The Potency entry in experiment [14] and in experiment [16] was “inactive” throughout. Besides, the molecule was called inactive in experiment [12] and in [15].
In the case of `Cc1cc(O)ccc1N`, the Potency entry in [1], in experiment [2], in experiment [18], in experiment [6], in [7] and in experiment [8] was “inactive” throughout. In addition, the Potency was 55.3 µM (active) in [4]; 43.9 µM (active) in [5]; 43.5 µM (active) in experiment [19]; 15.4 µM (active) in [17]; 27.4 µM (active) in experiment [13]; 48.8 µM (active) in [14]. Further, the Potency in experiment [16] was 17.3 µM (active). Besides, the result in [12] and in [15] was inactive.
In the case of `CCCCOC(=O)c1ccccc1C(=O)OCC(CC)CCCC` (stereo not drawn), the Potency entry in experiment [1], in experiment [2], in experiment [18], in experiment [5], in [6] and in [7] was “inactive” throughout. Moreover, the Potency entry in experiment [8], in experiment [9], in experiment [10], in experiment [17], in experiment [11] and in experiment [13] was “inactive” each time. In addition, the Potency entry in [14] and in experiment [16] was “inactive” in each case. Further, the call in experiment [12] and in experiment [15] was inactive.
Take `CC(C)NCC(O)c1cc(O)cc(O)c1` (stereo not drawn): the Potency result in experiment [1], in [2], in [18], in [4], in experiment [5] and in [6] was “inactive” throughout. Also, the Potency result in experiment [7], in experiment [8], in [10], in [20], in experiment [11] and in experiment [14] was “inactive” each time. Besides, the Potency entry in experiment [16] is “inactive”. Besides, the call in experiment [12] and in [15] was inactive.
In the case of `Cc1occc1S`, the Potency entry in experiment [1], in [2], in experiment [3], in [4], in [5] and in experiment [6] was “inactive” each time. Also, the Potency entry in experiment [7], in experiment [8], in [9], in experiment [10], in [11] and in experiment [13] was “inactive” each time. The Potency result in [14] and in experiment [16] was “inactive” in each case. Further, the outcome in experiment [12] and in experiment [15] was inactive.
On to `CC(=O)OC/C=C/c1ccccc1`, for which the Potency result in experiment [1], in experiment [2], in [3], in [4], in experiment [5] and in experiment [6] was “inactive” each time. Moreover, the Potency entry in experiment [7], in experiment [8], in experiment [10], in experiment [11], in [13] and in experiment [14] was “inactive” throughout. Also, in experiment [16], the Potency entry is “inactive”. Besides, the molecule was classed as inactive in experiment [12] and in [15].
For the molecule `C=C(C)C(=O)OCCOc1ccccc1`, the Potency result in experiment [1], in experiment [2], in experiment [3], in experiment [5], in [6] and in experiment [7] was “inactive” each time. Besides, the Potency result in experiment [8], in experiment [9], in [10] and in [19] was “inactive” throughout. Also, the Potency in experiment [11] is 27.3 µM (active); in [16], 43.3 µM (active). In addition, the outcome in [12] and in experiment [15] was inactive.

The record behind these values is PubChem BioAssay (Tox21).
